Screening data deposited in PubChem by several laboratories.
LEDGF integ inh – blockers of LEDGF/p75-dependent integrase strand transfer – biochemical, TR-FRET, high throughput, primary screen. TR-FRET IN-LEDGF/p75 DNA integration, Eu/Cy5. inhibition, % at 3.7 µM. 0.64% of 370,000 active. AID 743269, 2014;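 active = inhibition above the screen-wide mean plus 3 SD, cut at about 13% in these data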;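 note: signal is the Cy5 over europium emission ratio at 671 and 618 nm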
UHRF1 binding – UHRF1 methylated DNA binding inhibitors, primary screen, counter-screen for MBD2 inhibitor project, biochemical, TR-FRET, human UHRF1, single concentration | inhibition, % at 4.4 µM | UHRF1 binding to methylated oligo | 0.75% of 370,000 active | E3 ubiquitin-protein ligase UHRF1 (Homo sapiens), Q96T88; in the data active = inhibition above about 21%;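 note: UHRF1 SRA domain binding a hemimethylated CpG hairpin DNA probe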
PG9 Ab binder – binders of HIV-1 gp120 antibody PG9, primary screen, biochemical, TR-FRET; HIV-1 gp120 / PG9 antibody interaction; TR-FRET gp120-PG9 antibody binding; inhibition, % at 6.7 µM; 0.43% of 360,000 active; AID 624416, 2012; in the data active = inhibition above about 8.5%
MBD2 DNA inh – inhibitors of MBD2 binding to methylated DNA, primary screen, biochemical, TR-FRET, DNA-binding domain, human | inhibition, % at 4.4 µM | 0.31% of 370,000 active | AID 686964, 2013 | MBD2 binding to methylated oligonucleotide | Methyl-CpG-binding domain protein 2 (Homo sapiens), Q9UBB5; in the data active = inhibition above about 13%
Target sequence (Q9UBB5 whole entry, looked up, the tested form may be a part): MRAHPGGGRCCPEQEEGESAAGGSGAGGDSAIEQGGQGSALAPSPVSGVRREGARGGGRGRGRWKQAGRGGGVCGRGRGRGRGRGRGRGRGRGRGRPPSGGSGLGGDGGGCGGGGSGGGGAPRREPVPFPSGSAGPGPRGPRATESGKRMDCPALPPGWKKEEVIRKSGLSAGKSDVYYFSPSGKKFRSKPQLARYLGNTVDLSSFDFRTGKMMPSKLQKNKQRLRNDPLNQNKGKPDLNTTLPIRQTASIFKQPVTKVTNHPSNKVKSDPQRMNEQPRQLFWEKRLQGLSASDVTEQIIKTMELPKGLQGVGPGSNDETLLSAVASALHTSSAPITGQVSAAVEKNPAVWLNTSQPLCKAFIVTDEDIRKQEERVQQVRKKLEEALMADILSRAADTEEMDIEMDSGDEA
DNMT1 block – human DNMT1 methyltransferase inhibitors, primary screen, biochemical, molecular beacon, fluorescence, HinP1I cleavage, uHTS. DNA (cytosine-5)-methyltransferase 1 (Homo sapiens), P26358. inhibition (reported as % activation of signal), % at 10 µM. 0.83% of 360,000 active; in the data active = inhibition above about 50%
rCAG RNA binder – binders of r(CAG) RNA repeats, primary screen, biochemical, fluorescence | r(CAG) RNA repeat, TO-PRO-1 dye displacement fluorescence | inhibition, % at 3 µM | 1.3% of 370,000 active | AID 651821, 2012;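 active = inhibition above the plate cutoff, the mean of all test compounds on that plate plus 3 SD, cut at about 35% in these data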;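 note: higher means more dye released from RNA so lower well fluorescence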
A number is an active result; . = inactive; / = no result given. Sampled rows, rich in hits. Any-hit rate of the full collection: about 3.5%.

SMILES	LEDGF integ inh	UHRF1 binding	PG9 Ab binder	MBD2 DNA inh	DNMT1 block	rCAG RNA binder
O=C(NCC1CCCO1)c1cc(S(=O)(=O)N2CCOCC2)c(Cl)cc1Cl (stereo not given)	.	23.1	.	.	.	.
Cc1ccc(N2CC(=O)Nc3c(sc4nc(C)cc(C)c34)C2=O)cc1	.	25.2	.	.	.	.
N=c1n(CCCOc2ccccc2Cl)c2ccccc2n1CC(N)=O	.	25	.	.	.	.
CC(Oc1cccc(Cl)c1)C(=O)N1CCN(c2ncccn2)CC1 (stereo not given)	.	.	.	.	.	.
O=C(O)c1cc(S(=O)(=O)N2CC3CC3C2C(=O)O)c(Cl)cc1Cl (stereo not given)	.	.	.	.	.	.
COc1ccc(C(=O)OCCN(C)C2CN(Cc3cn(Cc4cccc(F)c4)nn3)S(=O)(=O)C2)cc1OC (stereo not given)	.	.	/	.	/	.
COc1cc2[nH]c(=S)nc(NC3CCCCCC3)c2cc1OC	.	.	.	.	.	.
C=CCN1C(=O)[C@@H](CC(=O)NCc2cccc3ccccc23)[C@]2(C(=O)OC)CCCCC=C12	.	.	/	.	/	.
N/C(=N\OC(=O)/C=C/c1ccc(Br)cc1)c1ccccn1	.	23	.	.	.	.
O=C(Nc1ccccc1N1CCOCC1)c1cnccn1	.	37	.	.	.	.
Cc1ccc(-c2csc3nc4ccc(C(=O)NCCO)cc4c(=O)n23)cc1	.	.	.	.	.	.
COC(=O)[C@]12C[C@H](CC(=O)N3CCCC3)C(=O)N(CCC3=CCCCC3)C1=C[C@H](C(C)C)O[C@@H]2C1CC1	.	.	/	.	/	.
Cc1cc(NC(=O)CN2C(=O)NC(C)(c3ccccc3)C2=O)no1 (stereo not given)	.	96.9	.	.	.	.
O=C(COC(=O)/C=C/c1ccc(Cl)cc1Cl)NCC1CCCO1 (stereo not given)	.	.	.	.	.	.
CCc1c(C)c2ccc(OC(C)C(=O)NC(Cc3c[nH]c4ccc(O)cc34)C(=O)O)c(C)c2oc1=O (stereo not given)	.	.	.	.	.	.
c1ccc(CNC2CCC23CCC(c2ccccc2)CC3)cc1 (stereo not given)	.	80.7	/	.	/	.
Cc1ccc(-c2n[nH]c(=S)n2/N=C/C=C/c2ccccc2[N+](=O)[O-])cc1	.	.	.	.	.	39.9
CCOC(=O)c1cc(NC(=O)Cc2ccc(S(=O)(=O)N3CCOCC3)s2)cc(C(=O)OCC)c1	.	26	.	.	.	.
O=C(CCC(=O)c1ccc(Cl)cc1)OCn1nnc2ccccc2c1=O	.	55.8	.	.	.	.
COc1ccc(-c2nc3cc(C)c(Br)c(C)n3c2Cc2ccccc2C(F)(F)F)cc1OC	.	24.5	.	.	/	.
CCCCC1=CC2=C(c3ccco3)C(=O)C(C)(OC(=O)c3ccc(OC)cc3)C(=O)C2=CN1c1ccc(OC)cc1 (stereo not given)	.	.	11	.	.	.
CC(=O)Nc1ccc(NC2=C/C(=N/S(=O)(=O)c3cccs3)c3ccccc3C2=O)cc1	50	.	.	.	.	.
Cc1ccc2ccccc2[n+]1CCCS(=O)(=O)[O-]	.	36	.	.	.	.
Cc1ccc(NC(=O)COC(=O)CC2SC(N3CCCC3)=NC2=O)cc1 (stereo not given)	.	.	.	.	.	.
CC1(C)CC(C(CC(=O)O)c2ccccc2)CCO1 (stereo not given)	.	.	.	.	.	.
COCCNC(=O)C[C@H]1CC[C@H]2[C@@H](COc3ccc(NC(=O)Nc4cccc(F)c4)cc3C(=O)N2C)O1	.	.	/	.	/	.
Cc1ccc(S(=O)(=O)n2ccc(-c3c(-c4ccc(F)cc4)noc3C)n2)cc1	.	.	/	.	/	.
CCCc1cc(=O)[nH]c(SCC(=O)NC)n1	.	.	.	.	.	.
Cc1ccc(N(CC(=O)NN=C2CCN(C)CC2)S(=O)(=O)c2ccc(C)cc2)cc1	.	.	.	.	.	.
